High-throughput results (PubChem BioAssay)
Dicer inh: human Dicer pre-microRNA cleavage inhibition | actives 6% (n = 47,000) | Q9UPY3 | cat-ELCCA pre-miR-21 Dicer processing, chemiluminescence; hits give high values | z-score at 25 µM; in the data active means z-score above about 3, passing the limit was not always enough;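 further: higher signal means more uncleaved substrate so more Dicer inhibition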
Large screens that a line does not name were inactive; ! = a repeat was not active. Shown is part of a subset that was picked to be rich in hits.

Cc1n[nH]c(C)c1-c1c(C)n[nH]c1C	none
O=C(O)Cn1c(=O)oc2ccccc21	none
O=S(=O)(/C=C/c1ccccc1)c1ccc(F)cc1F	none
CC1=C(C(=O)OC2CCCC2)C(c2ccccc2)C2=C(CC(c3ccccc3)CC2=O)N1 (stereo not drawn)	Dicer inh 3.1
CN(C)CC#Cc1cncc(C(=O)NN)c1	none
CCc1ccc(-n2nnnc2/C=C/N(C)C)cc1	none
Cc1cc(C)cc(OCc2nc(-c3ccc(Cl)cc3)no2)c1	none
COc1ccc2c3c(cccc13)C(=O)CC2	Dicer inh 4.2
Cc1ccc2c(c1)C(=O)OC1(O)C3C4C=CC(C4)C3C(=O)N21 (stereo not drawn)	none
CC(C)CC(C1=C(O)CCCC1=O)C1=C(O)CCCC1=O	none
COc1cc(S(=O)(=O)N2CCCN(S(=O)(=O)c3ccc(F)c(OC)c3)CC2)ccc1F	none
CCOc1ccc2nc(Nc3nccc(C)n3)nc(C)c2c1	none
COC(=O)/C=C1/NCC(O)CNC1=O (stereo not drawn)	none
COC(=O)c1sc(SC)c(C(C)=O)c1C	none
Cc1onc(-c2ccccc2)c1C(=O)NC1CCCCC1NC(=O)c1c(-c2ccccc2)noc1C (stereo not drawn)	none
CC(=O)Nc1cc(Cl)ccc1C(=O)O	none
Cc1cc2n(n1)C(c1cccc(O)c1)Nc1c(C)cccc1-2 (stereo not drawn)	Dicer inh 4.32
CC1(C)CC(=O)C2=C(C1)Nc1ccccc1NC2c1cccc(Br)c1 (stereo not drawn)	Dicer inh 3.5
Cc1nc(C)c(-c2csc(Nc3ccc(O)cc3C)n2)s1	none
CS(=O)(=O)c1noc(-c2ccc(Cl)cc2)c1C#N	none
S=C(Nc1ccccn1)Nc1ccccn1	none
O=C1c2ccc([N+](=O)[O-])cc2C(=O)N1CO	none
CC(C)Oc1ccccc1C1Nc2ccccc2NC2=C1C(=O)CC(c1ccccc1)C2 (stereo not drawn)	Dicer inh 5.7
CCOC(=O)CCCCOc1ccc2oc3ccccc3c(=O)c2c1	none
COc1ccc(N2C(=O)C3CC=CC(C)C3C2=O)cc1 (stereo not drawn)	Dicer inh 5.47
COc1cc(Cl)ccc1NC(=O)Cn1cnc([N+](=O)[O-])n1	none
COC(=O)c1cc(/C=N/Nc2ccc([N+](=O)[O-])cn2)cn1C	none
Cc1cc(C)c(C(=O)CC2(O)C(=O)N(C)c3ccccc32)c(C)c1 (stereo not drawn)	none
O=C(NC(=S)N1CCN(c2ncc(C(F)(F)F)cc2Cl)CC1)c1ccccc1	Dicer inh 30
COc1ccccc1N1CCN(C(=O)C(C)N2CCCc3cc(C)ccc32)CC1 (stereo not drawn)	none
COc1ccc(S/C(=N/N(C)C)c2cc(C(F)(F)F)cc(C(F)(F)F)c2)cc1OC	none
CCOc1ccccc1Oc1coc2cc(O)ccc2c1=O	Dicer inh 3.3
COc1cc(C2CC(=O)Nc3n[nH]c(-c4ccc(Cl)cc4)c32)ccc1O (stereo not drawn)	none
CC1=C(C(=O)OCc2ccccc2)C(c2cccc(O)c2)C2=C(CC(c3ccccc3)CC2=O)N1 (stereo not drawn)	Dicer inh 3
CCOC(=O)C1=C(C)NC2=C(C(=O)CC(c3ccccc3)C2)C1c1ccc(C)o1 (stereo not drawn)	none
Nc1ccc(C(=O)CC2(O)C(=O)Nc3ccc(Cl)cc32)cc1 (stereo not drawn)	none
O=C(CCSc1nc(-c2ccco2)cc(C(F)(F)F)n1)NCc1ccncc1	none
CCCCNC(=O)Oc1ccc2sc(=O)oc2c1	none
Cn1c(=O)c2c(nc(Oc3ccc(F)cc3Cl)n2C)n(C)c1=O	none
Cc1cc(Br)cnc1N=CNO	none
O=C(Oc1cccc(Br)c1)c1ccco1	none
CCOc1ccc(C2c3c(oc4ccccc4c3=O)C(=O)N2c2nc(C)c(C)s2)cc1 (stereo not drawn)	none
O=C(CSc1nc2ccccc2nc1N1CCOCC1)NCC1CCCO1 (stereo not drawn)	Dicer inh 3
CC/C(=C\N(C)C)C(=O)c1c(F)cccc1F	none
Cc1ccc(C(=O)N2CCN(Sc3ncnc4sccc34)CC2)cc1	none
NC(N)=N/N=C/c1ccc(Cl)cc1Cl	Dicer inh 4.5!
c1ccc(CCc2nnc3c4c5c(sc4ncn23)CCCC5)cc1	none
Cc1nnc(N2C(=O)C(O)=C(C(=O)c3cccs3)C2c2ccc(C(C)C)cc2)s1 (stereo not drawn)	none
CC(C)(C)c1csc(NNC(=O)c2ccc(Cl)cc2)n1	none
Cc1cc(N/N=C/c2ccccc2Cl)nc2c1c(C)nn2C	none
Cc1ccc(N2C(=O)SC(Nc3ccc(C(=O)O)cc3)C2=O)cc1C (stereo not drawn)	none
CCOc1ccccc1Oc1c(C)oc2cc(O)ccc2c1=O	none
Cc1ccc(C(=O)Oc2cccc3[nH]ccc23)cc1	none
COc1ccc(C2CC(=O)C3=C(C2)NC(C)=C(C(=O)OCC(C)C)C3c2ccc(F)cc2)cc1 (stereo not drawn)	none
COc1ccc2c(c1)CC/C(=C\c1ccc(C(F)(F)F)cc1)C2=O	none
O=[N+]([O-])c1ccc(N2CCCCCCC2)cc1	none
Cc1cc(C)n(-c2ccc(C(F)(F)F)cc2)n1	none
N#CCCN(Cc1ccccc1)C(=O)CSCC(=O)O	none
COC(=O)Cn1c(=O)oc2ccccc21	none
O=C(O)c1cccc(S(=O)(=O)Nc2ccc3oc(=O)sc3c2)c1	none
O=C(O)CSc1ccccc1C(=O)O	none
CCOc1ncc(-c2nnnn2-c2ccc(C)cc2)c(-c2cccc(Cl)c2)n1	none
CN(C)C(=O)Oc1nnc(SCCS(=O)(=O)c2ccc(F)cc2)n1C1Cc2ccccc2C1	none
COC(=O)c1sc2cc(-c3ccc(F)cc3)sc2c1C	Dicer inh 3.77
COc1cccc(-c2nnc(SCc3ccc(Br)cc3)o2)c1	none
CC(C)(C)SCCNc1nc(Sc2ccc(Cl)cc2)nc(N2CCSCC2)n1	none
CCCCCc1ccc(-c2nc(=S)[nH][nH]2)cc1	none
CCOC(=O)C1CCCc2sc(N)c(C#N)c21 (stereo not drawn)	none
CCOC(=O)c1cc2cc(OCc3ccccc3)ccc2n1C(=O)c1ccccc1C(=O)O	Dicer inh 3.1
C/C(=C\c1ccc(/C=C(\C)[N+](=O)[O-])cc1)[N+](=O)[O-]	none
CC(=O)Oc1ccc(C2C(C(=O)OCc3ccccc3)=C(C)NC3=C2C(=O)CCC3)cc1 (stereo not drawn)	none
CC(C)CCNS(=O)(=O)c1ccc2c(c1)C(=O)c1cc(S(=O)(=O)NCCC(C)C)ccc1-2	none
COC(=O)c1scc2c(SCc3ccccc3)cc(C(F)(F)F)nc12	Dicer inh 5.03
O=C(OC1CCSC1)c1cc(C(F)(F)F)cc(C(F)(F)F)c1 (stereo not drawn)	none
COc1ccc(OCCC(=O)N/N=C/C=C/c2ccccc2)cc1	none
